Reference: ChEMBL document CHEMBL1157539, “Thousands of chemical starting points for antimalarial lead identification” (Nature, 2010)

system: Plasmodium falciparum; assay: GSK_TCMDC: Inhibition of Plasmodium falciparum Dd2 in whole red blood cells, using parasite LDH activity as an index of growth. Test compounds present at 2uM; format: functional

How did the Inhibition turn out when `Clc1cc(Nc2ncnc3sc(C#Cc4ncc[nH]4)cc23)ccc1OCc1ccccn1` was run?
The Inhibition was 6%.

`CC(Cc1ccc(C(=O)OC(c2ccccc2)c2ccccc2)cc1)NCC(O)c1ccccc1.Cl` (centres undefined) was tested. Which Inhibition did it give?
The Inhibition was 98%.

For `Cc1ccc(Cn2c(N3CCC(C(=O)NCc4cccs4)CC3)nc3ccccc32)cc1`, which Inhibition is on record?
The Inhibition was 71%.

With `Cl.Fc1cc(CN2CCCC2)ccc1OCCCN1CCN(c2cccc(Cl)c2Cl)CC1` as the molecule, how does the Inhibition read?
The Inhibition was 15%.

With `CC(C)Cc1cn(-c2nc(-c3nc4ccccc4[nH]3)cs2)c2cc(Cl)ccc12.Cl` as the molecule, how does the Inhibition read?
Its Inhibition is 68%.

How did the Inhibition turn out when `Cc1[nH]c(C)c(-c2ccc(OCc3ccc(F)cc3)nc2)c(=O)c1Br` was run?
The Inhibition was 97%.

For `CC(C)C[C@@H](CNC[C@H](CC(C)C)NC(=O)OC(C)(C)C)NC(=O)OC(C)(C)C`, which Inhibition is on record?
Its Inhibition is 58%.

For `O=C(Nc1ccc(Cn2nc(Cl)c(N3CCCNCC3)cc2=O)cc1)Nc1ccc(-c2ccccc2)cc1.O=C(O)C(F)(F)F`, which Inhibition is on record?
Its Inhibition is 36%.

`Cc1nn(-c2ccccc2)c2c1C(c1ccc(C(C)C)cc1)N1C(=N2)N(Cc2ccccc2)c2ccccc21` (centres undefined) was tested. Which Inhibition did it give?
Its Inhibition is 37%.

For `COc1ccc2nccc([C@@H](O)CN3CCC(NC(=O)c4[nH]c5ccccc5c4-c4ccccc4)CC3)c2c1`, which Inhibition is on record?
Its Inhibition is 68%.

`O=C(O)C(F)(F)F.c1cc(-c2ccc(CNCCc3ccncc3)cc2)cc(-c2nc3ccccc3[nH]2)c1` was tested. Which Inhibition did it give?
The Inhibition was 99%.

With `Nc1nccc2ccc(-c3cccc(OCc4ccccc4)c3)cc12.O=C(O)C(F)(F)F` as the molecule, how does the Inhibition read?
Its Inhibition is 81%.

With `Cc1cccc2nc(-c3cccc(-c4cccc(CNCc5cnn(-c6ccccc6)n5)c4)c3)[nH]c12.O=C(O)C(F)(F)F` as the molecule, how does the Inhibition read?
Its Inhibition is 38%.

Which Inhibition does the source give for `CC(C)(C)c1ccc(N2C(N)=NC(N)=NC2(C)C)cc1.Cl` here?
Its Inhibition is 0%.

Which Inhibition does the source give for `O=C(Nc1ccc(Cl)cc1)Nc1cccc(CCNCc2ccccc2)c1.O=C(O)C(F)(F)F` here?
The Inhibition was 12%.

`C[C@@H](CC1CCCCC1)OC(=O)N(C)[C@@H]1CCN(C#N)C1` was tested. Which Inhibition did it give?
The Inhibition was 96%.

Which Inhibition does the source give for `N=C(N)NN=Cc1c[nH]c2ccc(-c3ccccc3)cc12.O=C(O)/C=C\C(=O)O` here?
Its Inhibition is 61%.

For `O=C(Nc1cccc(CN2CCN(Cc3ccc(O)cc3)CC2)c1)c1ccc(Cl)c(Cl)c1.O=C(O)C(F)(F)F`, which Inhibition is on record?
The Inhibition was 95%.

How did the Inhibition turn out when `Cc1cccc(CNc2nc(C)cc(N[C@@H](Cc3ccccc3)C(=O)NC3CCCC3)n2)c1.O=C(O)C(F)(F)F` was run?
The Inhibition was 97%.
